Bioassay records from PubChem BioAssay.
Methyltransferases = Primary Screen for Target Class Profiling of Small Molecule Inhibitors of Methyltransferases | purified enzyme, MTase-Glo SAH luminescence; stronger effect = lower value | calls only at 40 µM | 3.9% of 25,000 active | AID 1745853, 2022; call rule not given here
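Each enzyme was assayed with SAM and its substrate. SAH formation detected by MTase-Glo luminescence; single-point 40 uM screen[…].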
Large screens that a line does not name were inactive. This is one part of a sample in which hits are shown more often than they occur.

COc1ccc(C(=O)/C(Cc2cc(OC)c(OC)c(OC)c2)=C(\C(=O)O)c2ccc3c(c2)OCO3)cc1	none
c1cc(N[C@@H]2CCNC2)nc(-c2cnc3ccc(-c4cn[nH]c4)cn23)c1	Methyltransferases active
Cc1cnc(Nc2ccc(CN3CCOCC3)cc2)nc1Nc1cccc(S(=O)(=O)NC(C)(C)C)c1	Methyltransferases active
Cc1n[nH]c(C)c1C(N)C(=O)N(Cc1cccnc1)Cc1cccnc1 (stereo not drawn)	none
O=C(O)c1ccc(O)c2ncc(N3CCCN(CCc4cccc5ccccc45)CC3)cc12	Methyltransferases active
CC1(C(=O)NC2CCCCCC2)Cn2c(c(-n3cccc3)c3cc(F)ccc32)C(=O)N1Cc1ccco1 (stereo not drawn)	none
Cc1cccc(CN2C(=O)c3ccc(-c4ccco4)n3CC2(C)C(=O)NC2CCCCCCC2)c1 (stereo not drawn)	none
COc1cccc(-c2ccc(NC(=O)C3=C(C(=O)O)CCC3)c(F)c2)c1	none
O=C(O)CSc1cc(NS(=O)(=O)c2ccc(Br)cc2)c2ccccc2c1O	Methyltransferases active
C[C@@H]1O[C@@H](O[C@@H]2CO[C@@H](O[C@H]3CC[C@@]4(C)C(CC[C@]5(C)C4CC=C4[C@@H]6CC(C)(C)CC[C@]6(C(=O)O[C@@H]6O[C@H](CO)[C@@H](O)[C@H](O)[C@H]6O)CC[C@]45C)[C@]3(C)CO)[C@H](O)[C@H]2O[C@@H]2O[C@H](CO)[C@@H](O)[C@H](O)[C@H]2O)[C@H](O)[C@H](O)[C@H]1O (stereo partly drawn)	none
O=C1c2ccccc2C(=O)c2cc(S(=O)(=O)NC3CCCCC3)ccc21	none
CC(C)Cn1c(=O)c2ccccc2n2c(SCC(=O)Nc3cccc(F)c3)nnc12	none
CC(C)Cn1c(=O)c2ccc(C(=O)NC3CCCCC3)cc2n2c(=O)n(Cc3ccccc3F)nc12	none
Cc1ccc(-c2n[nH]n3c2nc(=O)c2ccc(C(=O)N4CCN(c5ccccc5F)CC4)cc23)cc1	none
CCC(C)NC(=O)c1ccc2c(=O)n(C)c3nn(Cc4ccccc4C)c(=O)n3c2c1 (stereo not drawn)	none
CC1=C2CC(=O)C(C)CC/C=C(\C)CC2OC1=O (stereo not drawn)	none
CCCCN1C(=O)c2cc(C(=O)Nc3ccc(C)cc3)nn2CC1(C)C(=O)NC1CCCC1 (stereo not drawn)	none
CCCn1c(=O)c2ccccc2n2c(=O)n(CC(=O)Nc3ccc(Cl)cc3)nc12	none
COc1cc2c(Nc3cc(F)c(Cl)c(Cl)c3)ncnc2cc1OCC1CCCN(C)CCC1	Methyltransferases active
C=CCn1c(=O)c2ccc(C(=O)NC(C)C)cc2n2c(=O)n(CC(=O)Nc3cc(C)cc(C)c3)nc12	none
Cc1cc(C)c(S(=O)(=O)n2cc(C)cc2C)c(C)c1	Methyltransferases active
CO[C@@H](C)Cn1c(=O)n(C)c2cnc3ccc(-c4cncc(C(C)(C)O)c4)cc3c21	none
Cc1ccc(CNC(=O)C2(C)Cn3nc(C(=O)NCCC4=CCCCC4)cc3C(=O)N2C)cc1 (stereo not drawn)	none
COc1ccc(OC)c(N2C(=O)c3cc4occc4n3CC2(C)C(=O)NC2CCCCCCC2)c1 (stereo not drawn)	none
COc1ccc(OC)c(S(=O)(=O)N2CC[C@@H]3COCCN(Cc4ccccc4)[C@@H]3C2)c1	none
COc1cc([C@H]2c3cc(O)c(OC)cc3C[C@@H](CO[C@@H]3O[C@H](CO)[C@@H](O)[C@H](O)[C@H]3O)[C@@H]2CO)ccc1O	none
COc1ccc(CNC(=O)[C@H]2O[C@H](CCN(C)CCc3ccccc3)CC[C@@H]2O)cc1	none
CN1CCN(CCOc2cc(OC3CCOCC3)c3c(Nc4c(Cl)ccc5c4OCO5)ncnc3c2)CC1	Methyltransferases active
CCNC(=O)[C@@H]1C[C@H](NC(=O)c2ccco2)CN1C(=O)Cn1nccc1C	none
O=C1NCCCc2[nH]c(-c3cnn(-c4ccc(F)cc4)c3)nc21	none
CCC1(C(=O)Nc2cc(OC)ccc2OC)CCCCC(=O)N1 (stereo not drawn)	none
CC(C)n1nc(CNC(=O)Cc2ccc(F)cc2)c2ccccc21	none
O=C(Nc1ccc(Oc2ccnc3[nH]ccc23)c(F)c1)c1cccn(-c2ccc(F)cc2)c1=O	none
COc1cc(/C=C/C(=O)O[C@H]2[C@H](OC(=O)/C=C/c3cc(OC)c(O)c(OC)c3)O[C@H](CO[C@@H]3O[C@H](CO)[C@@H](O)[C@H](O)[C@H]3O)[C@@H](O)[C@@H]2O)ccc1O	Methyltransferases active
COC(=O)c1ncn2c1C(=O)N(c1cc(C)ccc1C)C(C)(C(=O)NCc1ccccc1)C2 (stereo not drawn)	none
COc1ccc(-c2cc3n(n2)CC(C)(C(=O)NCc2ccccc2OC)N(c2ccc(C)cc2C)C3=O)cc1 (stereo not drawn)	none
CC1(C(=O)NC2CCCCCCC2)Cn2c(cc3occc32)C(=O)N1c1cccc(F)c1 (stereo not drawn)	none
Cc1nc2c3ccccc3n3c(CCCC(=O)NCCc4ccccc4)nnc3n2n1	none
COc1ccc(CNC(=O)c2ccc3c(=O)nc4c(-c5ccc(Cl)cc5)n[nH]n4c3c2)cc1	none
COC(=O)CC(O)CC(O)/C=C/c1c(C)ccc2c1C(O)CC(C)C2 (stereo not drawn)	none
O=C(Cn1nc(-c2ccccc2)c2ccccc21)N1CCN(c2cccc(C(F)(F)F)c2)CC1	none
